# Experimental data as given in PubChem BioAssay AID488922 (Johns Hopkins Ion Channel Center, 2010).
# In all, about 310,000 compounds went through this assay and about 3,800 (1.2%) were called active.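 The calls were made as follows: active = ratio B-score over 3 SD below the library mean, with starting fluorescence within 5 SD of its mean; inactive = the rest, inconclusive results apart.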 The list comes from a sample in which actives are over-represented; it also holds similar structures and randomly drawn compounds.
# Target: Potassium channel subfamily K member 9 (Homo sapiens) (UniProt Q9NPC2)
# Assay: KCNK9 potassium channel inhibitors, primary screen, HEK293 cells, thallium flux (AID 488922);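 as to B-score: negative B-score means less thallium flux so channel inhibition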
# Settings: HEK293 KCNK9, FluxOR thallium flux fluorescence, at 10 µM; active compounds read low
# Sequence of Potassium channel subfamily K member 9 (Homo sapiens) (Q9NPC2 whole entry, looked up): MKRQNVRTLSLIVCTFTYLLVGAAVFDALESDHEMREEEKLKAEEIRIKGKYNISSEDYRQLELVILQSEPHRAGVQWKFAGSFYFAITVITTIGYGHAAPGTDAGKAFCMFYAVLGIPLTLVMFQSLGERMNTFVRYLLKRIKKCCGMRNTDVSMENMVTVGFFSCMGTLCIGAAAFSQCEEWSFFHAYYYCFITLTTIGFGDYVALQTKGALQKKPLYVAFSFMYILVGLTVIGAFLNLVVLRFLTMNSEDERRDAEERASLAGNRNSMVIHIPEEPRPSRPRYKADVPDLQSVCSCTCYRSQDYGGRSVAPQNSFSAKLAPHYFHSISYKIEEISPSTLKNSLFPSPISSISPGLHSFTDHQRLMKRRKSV
row,SMILES,B-score
1,O=C(NCCc1ccc(Cl)cc1Cl)c1cc([N+](=O)[O-])c[nH]c1=O,inactive
2,CC1(c2ccccc2)CC(C)(C)N(C(=O)c2cc([N+](=O)[O-])cc([N+](=O)[O-])c2)c2ccccc21 (centres undefined),inactive
3,CC(/C=N/NC(=O)c1ccncc1)=C\c1ccco1,inactive
4,Cc1ccccc1NC(=O)CNc1ccccc1N1CCCCC1,inactive
5,COc1cc(C(=O)OC2CCOC2=O)c([N+](=O)[O-])cc1OC (centres undefined),inactive
6,N/C(=N\OC(=O)COc1ccc([N+](=O)[O-])cc1)c1ccc(Br)cc1,inactive
7,CCC1CCCCN1C(=O)Nc1cccc(NC(=O)N2CCCCC2CC)c1 (centres undefined),-7.72 (active)
8,CCC(C)(C)n1nnnc1C(c1ccc(OC)c(OC)c1)N1CCN(C(=O)c2ccco2)CC1 (centres undefined),inactive
9,COc1ccc(N2CCN(C3CCCCC3NS(=O)(=O)c3ccccc3)CC2)cc1 (centres undefined),inactive
10,Cc1cc(=O)[nH]c(N/N=C/c2c(C)nn(-c3ccccc3Cl)c2Cl)n1,-6.92 (active)
11,CCCn1nc(Oc2nc(NC(C)C)nc(N(C)C)n2)ccc1=O,inactive
12,CC(C)[C@@H](NC(=O)OC(C)(C)C)C(=O)NCC1CCC(C(=O)N[C@@H](Cc2ccccc2)C(=O)O)CC1 (some centres undefined),inactive
13,O=C(Nc1ccccc1[N+](=O)[O-])C1C(c2ccccc2)=C1c1ccccc1,-8.24 (active)
14,O=C(C[C@H]1C(=O)N(c2ccc(F)c(F)c2)C[C@@H]1Cc1ccccc1)Nc1ccccc1,-12.2 (active)
15,CN(Cc1c(F)cccc1Cl)C(=O)CNC(=O)c1ccc2c(c1)OCO2,inactive
16,Cc1cc(CNCc2c(C(=O)N(C)Cc3ccccc3)nc3ccccn23)nn1C,inactive
17,COc1cccc(-c2cnc(OC(C)(C)C)nc2OC(C)(C)C)c1,-8.72 (active)
18,COc1ccc(NC(=O)C2CCC(CNC(=O)[C@@H]3Cc4ccccc4CN3)CC2)cc1 (some centres undefined),inactive
19,O=C(CSc1nnc(-c2cccnc2)n1Cc1ccco1)c1ccc(Cl)c(Cl)c1,inactive
20,CC(C)Cc1nnc(NC(=O)CN2C(=O)NC3(CCCCC3)C2=O)s1,inactive
21,Cc1ccc(C(C[N+](=O)[O-])c2c(C)cc3ccccn23)cc1 (centres undefined),inactive
22,COc1ccccc1-n1ccnc(SCC(=O)NC2CCCCC2)c1=O,inactive

row,SMILES,B-score
1,Cc1ccc(C)c(NC(=O)CSc2nnc(Cc3cccn3C)n2-c2ccc(F)cc2)c1,inactive
2,CC(C)c1ccc2c(c1)c(SC(C)(C)C)c(CC(C)(C)C(=O)O)n2Cc1ccc(Cl)cc1,inactive
3,O=C1CCCC(O)=C1N=Nc1ccc2ncsc2c1,inactive
4,O=C(CC(NC(=O)c1ccccc1)c1ccccc1)Nc1ccc(F)c(F)c1 (centres undefined),-10 (active)
5,O=C(CNC(=O)c1cccnc1)N/N=C/c1cc(Br)c(O)c(Br)c1,inactive
6,CN1CCN(C2Cc3ccc(Cl)cc3Sc3ccc(F)cc32)CC1 (centres undefined),inactive
7,CC1=C(C(=O)OCc2ccccc2)C(c2ccco2)n2ncnc2N1 (centres undefined),inactive
8,CC(=O)c1ccccc1OCc1ccc(C(=O)c2ccccc2)cc1,-6.64 (active)
9,O=C(COC(=O)c1cccs1)NCc1cccs1,inactive
10,CC1=NN(C(=O)c2ccc(Br)cc2)C(O)(c2ccccc2)C1 (centres undefined),inactive
11,O=S(=O)(Cc1nnnn1-c1ccc(Br)cc1)c1ccc(F)cc1,inactive
12,Cc1ccc2oc(C(=O)N3CCN(C)C[C@@H]3C(C)C)c(C)c2c1,inactive
13,COCCNC(=O)Cn1cc(C(=O)c2cccs2)c2ccccc21,inactive
14,CCN(CC)CCn1cnc2c1c(=O)n(CCOC(=O)c1cc(OC)c(OC)c(OC)c1)c(=O)n2C,inactive
15,CC(C)CCNC(=O)CN(C(=O)Cn1nnc(-c2ccc(F)cc2)n1)C1CCCC1,inactive
16,CCc1noc(C)c1C(=O)Nc1nc(-c2ccccc2)cs1,inactive
17,COc1ccc(C2Nc3ccccc3C(=O)N2c2ccc(F)cc2)cc1Cn1nnc2ccccc21 (centres undefined),inactive
18,COc1ccccc1Cn1c(CO)nc2ccccc21,inactive
19,CCOC(=O)Cc1cc(=O)[nH]c(/N=C(\N)Nc2ccc(OC)cc2)n1,inactive
20,C[C@H](NC(=O)C1CC(=O)N(c2ccc3c(c2)OCO3)C1)C(=O)NCc1ccco1 (some centres undefined),inactive
21,COc1ccc(CN(C)C(=O)CC(c2ccccc2)c2ccccc2)cc1,inactive
22,Cc1ccc(NS(=O)(=O)c2ccc(-c3coc(C)n3)cc2)c(C)c1,inactive

row,SMILES,B-score
1,CCCSc1nc(NCc2ccco2)c2c3c(sc2n1)COC(C)(CC)C3 (centres undefined),-9.18 (active)
2,CCCCCC(=O)N1CCN(S(=O)(=O)c2ccc3c(c2)OCCCO3)CC1,inactive
3,CCCn1c(=N)n(CC(=O)c2ccc(Cl)c(Cl)c2)c2ccccc21,-7.8 (active)
4,COc1cccc(CNC(=O)Cn2c(=O)oc3cc(S(=O)(=O)N4CCCCC4)ccc32)c1,inactive
5,Cc1cc(Cl)ccc1OCc1nc(-c2ccncc2)no1,inactive
6,C/C(=N\N(C)C)c1ccc(OCCOc2ccc([N+](=O)[O-])cc2)cc1,inactive
7,C=CCOc1ccc(/C=N/NC(=O)C(C)Sc2ccccn2)cc1OCC (centres undefined),-8.3 (active)
8,O=C(Nc1ccc(S(=O)(=O)Nc2ccccn2)cc1)c1ccccc1,inactive
9,O=C(COC(=O)c1cc2c(s1)CCCC2)NCc1ccccc1Cl,inactive
10,C[C@@H]1O[C@@H](OC[C@H]2O[C@@H](Oc3c(-c4ccc(O)cc4)oc4cc(O)cc(O)c4c3=O)[C@H](O)[C@@H](O)[C@@H]2O)[C@H](O)[C@H](O)[C@H]1O,inactive
11,c1ccc(C(c2ccccc2)N2CCN(Cc3nnnn3C3CCCCC3)CC2)cc1,-14.6 (active)
12,COc1ccc(-c2cc(C(F)(F)F)nc(NCc3cccnc3)n2)cc1,inactive
13,Cc1c(NS(=O)(=O)c2ccc(NC3CCCC3)c([N+](=O)[O-])c2)c(=O)n(-c2ccccc2)n1C,inactive
14,COc1ccc(C(=O)NC2(C(F)(F)F)NC(=O)N(CCCc3ccccc3)C2=O)c(OC)c1OC (centres undefined),inactive
15,NC(=O)CC(NC(=O)Cc1ccc(Br)cc1)c1ccc(NC2CC3CCC2C3)c([N+](=O)[O-])c1 (centres undefined),inactive
16,Cc1cccc(N(C)C(=O)CN2C(=O)COc3ccc(S(=O)(=O)N4CCCCCC4)cc32)c1,-8.26 (active)
17,CCOC(=O)c1[nH]c(C)c(C(=O)OCC(=O)N2c3ccccc3CC2C)c1C (centres undefined),inactive
18,Cc1ccc2c(c1)N(CC(=O)N1CCC(O)CC1)C(=O)CO2,inactive
19,c1ccc(C2c3[nH]c4ccccc4c3CCN2Cc2cccn2-c2cccnc2)nc1 (centres undefined),inactive
20,Cc1nonc1NC(=O)c1oc2ccccc2c1C,inactive
21,O=C(COC(=O)c1cccc(Br)c1)Nc1cccc2c1C(=O)c1ccccc1C2=O,inactive
22,CCNc1nc(-c2cc3ccccc3o2)cs1,inactive

row,SMILES,B-score
1,Cc1cccc(CC(=O)N2CCN=C2SCc2ccc([N+](=O)[O-])cc2)c1,inactive
2,O=C(OCC(=O)N(CCc1ccccc1)Cc1ccccc1)c1ccccc1[N+](=O)[O-],-17.6 (active)
3,COc1ccc(C2CC(c3cccs3)=Nc3ccccc3S2)cc1OC (centres undefined),-8.55 (active)
4,O=C(c1cc(-c2ccc(O)cc2)on1)N1CCCc2ccccc21,inactive
5,CC(c1ccccn1)N(CCN(C)C)C(=S)Nc1ccccc1F (centres undefined),inactive
6,CCOC(=O)C(NS(=O)(=O)c1ccc(C)cc1)(C(F)(F)F)P(=O)(OCC(C)C)OCC(C)C (centres undefined),inactive
7,CC1Cc2ccccc2N1C(=O)c1cc2sccc2n1Cc1ccccc1 (centres undefined),inactive
8,O=C(COC(=O)c1c2c(nc3ccccc13)CCCC2)c1ccc(Br)s1,-9.29 (active)
9,CCn1c(C(O)c2cc(OC)ccc2OC)nc2ccccc21 (centres undefined),inactive
10,CC(C)OCCCNC(=O)c1ccc(C2SCC(=O)N2Cc2ccco2)cc1 (centres undefined),inactive
11,Cc1ccccc1NC(=S)NNC(=O)c1cccc(Br)c1,inactive
12,COC(=O)CCCC1=CC2=C(c3ccccc3)C(=O)C(C)(OC(=O)C3CCCC3)C(=O)C2=CN1c1ccc(OC)cc1 (centres undefined),inactive
13,CCc1ccccc1NC1c2ccccc2C(=O)N1c1cccnc1 (centres undefined),inactive
14,CCn1ccnc1CNC(=O)CC1C(=O)NCCN1Cc1ccc(F)cc1Cl (centres undefined),inactive
15,O=c1oc2ccccc2cc1-c1csc(Nc2ccc(O)cc2)n1,inactive
16,CCc1ccccc1NC(=O)CCOc1ccccc1,inactive
17,COCCNc1cc(-c2ccccc2)nc2cc(-c3cccc(F)c3)nn12,-9.68 (active)
18,O=C(Cc1ccc(S(=O)(=O)N2CCCC2)s1)NC1CCCCCC1,inactive
19,COc1ccc(OCCCC(=O)NCCc2ccccc2)cc1,inactive
20,Cn1nc(-c2ccccc2)c(CO)c1Sc1ccccc1,inactive
21,COc1ccc2[nH]c(=O)c(C3c4cc(OC)c(OC)cc4CCN3C(=O)c3ccco3)cc2c1 (centres undefined),inactive
22,CN(C)N=Nc1ccc2nc[nH]c2c1,inactive

row,SMILES,B-score
1,COc1ccc(CCNC(=O)c2ccccc2OCc2ccccc2)cc1,-8.98 (active)
2,c1ccc(-c2nc(NCc3ccco3)c3ccccc3n2)cc1,-6.58 (active)
3,COc1ccccc1C(=O)OCC(=O)NCCNC(=O)COC(=O)c1ccccc1OC,inactive
4,Cc1ccc2nc(C)c3c(c2c1)N(c1ccccc1)CC3,inactive
5,CCCCN(CCCC)CC(O)Cn1c2ccccc2c(=O)c2ccccc21 (centres undefined),inactive
6,COc1ccc(C(=O)NN2C(=O)C3C(c4ccccc4)C=CC(c4ccccc4)C3C2=O)cc1 (centres undefined),-8.93 (active)
7,COc1ccc(-c2nc3c(s2)CCc2onc(-c4ccc(OC)cc4)c2-3)cc1,inactive
8,O=C(c1ccccc1)C(Cn1cncn1)C(Sc1ccccc1)c1ccccc1 (centres undefined),inactive
9,Cc1ccc(NC(=O)c2cc([N+](=O)[O-])ccc2Cl)c(O)c1,-10.2 (active)
10,CCOc1ncccc1C(=O)NNC(=O)c1cccc(S(=O)(=O)Nc2ccccc2OC)c1,inactive
11,O=C(Nc1ccc(Oc2ccccc2)cc1)c1ccco1,-10.1 (active)
12,Cc1cc(C)cc(Oc2c(C(F)(F)F)oc3cc(OCC(=O)O)ccc3c2=O)c1,inactive
13,Cc1nn(-c2ccccc2)c(Cl)c1/C=N/NC(=O)c1nn(C)cc1[N+](=O)[O-],inactive
14,O=C(CN1CCN(c2nc(-c3ccccc3)cs2)CC1)NCc1ccc2c(c1)OCO2,inactive
15,Cc1c(CCC(=O)O)c(=O)oc2c(C)c(OCc3ccccc3Cl)ccc12,inactive
16,C#CC(C)(C)NC(=O)c1cnc(-c2ccccc2)nc1-c1ccccc1,inactive
17,CCOc1ccc2[nH]c(=O)c(CN(Cc3nnnn3CCc3ccccc3)CC3CCCO3)cc2c1 (centres undefined),-9.63 (active)
18,C=C1CCN([C@H](C(=O)NCc2cc(OC)c(OC)c(OC)c2)C(C)C)S(=O)(=O)c2ccccc21,inactive
19,CCOC(=O)C1=C(c2ccccc2)O/C(=C(/C(=O)OC)C(F)(F)F)S1,inactive
20,COC(=O)Cc1ccc(N(Cc2ccccc2F)S(=O)(=O)c2ccc(Br)cc2)cc1,-6.88 (active)
21,CNC(C)C#Cc1ccc2sc3cc(OC)c(OC)cc3c(=O)c2c1 (centres undefined),inactive
